GRIN3A LBD mod – binders of NR3A ligand-binding domain, primary screen, biophysical, differential scanning fluorimetry, uHTS | Tm shift relative to glycine control, % at 25 µM | actives 2.5% (n = 340,000) | Glutamate receptor ionotropic, NMDA 3A (GRIN3A) ligand-binding domain | NR3A LBD differential scanning fluorimetry, Tm shift; 0% = protein alone, 100% = glycine-bound protein;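 active = melting temperature shift of at least 10% of the positive control shift, at one fixed dose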
Beta cell apopt – inhibitors of cytokine-induced beta cell apoptosis, primary screen, luminescence; INS-1E cytokine-induced death, ATP luminescence, 48 h; percent of positive-control rescue, neutral wells zero; protection from apoptosis, % (concentration not given with the values); actives 0.8% (n = 300,000);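 active = Every replicate reaches about 75%, or at least half do and their mean reaches it too, limit read from the data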;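 also: higher means more ATP so stronger rescue from cytokine killing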
SKKanGAS inh – S. pyogenes SKKanGAS growth inhibitors in kanamycin, primary screen, streptokinase expression inhibitor project, SKKanGAS strain, BacTiter-Glo luminescence; 6 h; inhibition, % at 7.5 µM; actives 1.3% (n = 300,000);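 active = mean replicate score, as percent of positive control median, at least 50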;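 also: strain carries kanamycin resistance gene driven by streptokinase promoter and grows in 40 µg/ml kanamycin; loss of luminescence reflects streptokinase promoter inhibition or plain growth inhibition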
MPTP block – mitochondrial permeability transition pore inhibitors, primary screen, biochemical, isolated mouse mitochondria, absorbance. inhibition, % at 10 µM. Ca2+ swelling absorbance, 30 min. actives 1.4% (n = 360,000). AID 602449, 2012;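 active = inhibition of 50% or more, scaled per plate between neutral and stimulator controls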
CSC inhib – cancer stem cell viability inhibitors, primary screen, luminescence; AID 2717, 2010; cancer stem cell-like cells viability; actives 1.1% (n = 300,000); inhibition, % at 7.5 µM; in the data active = inhibition above about 75%; tested in HMLE shEcad cells
Mdm2-MdmX inh – inhibitors of human Mdm2-MdmX association, primary screen, cell-based, luminescence, split luciferase, SaOS-2, uHTS. Protein Mdm4 (Homo sapiens) + E3 ubiquitin-protein ligase Mdm2 (Homo sapiens), …. SaOS-2 split-luciferase Mdm2/MdmX complementation. inhibition, % at 8 µM. actives 3% (n = 330,000);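 active = inhibition of at least 50% at 8 µM in the primary screen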
Target sequence (O15151 whole entry, looked up): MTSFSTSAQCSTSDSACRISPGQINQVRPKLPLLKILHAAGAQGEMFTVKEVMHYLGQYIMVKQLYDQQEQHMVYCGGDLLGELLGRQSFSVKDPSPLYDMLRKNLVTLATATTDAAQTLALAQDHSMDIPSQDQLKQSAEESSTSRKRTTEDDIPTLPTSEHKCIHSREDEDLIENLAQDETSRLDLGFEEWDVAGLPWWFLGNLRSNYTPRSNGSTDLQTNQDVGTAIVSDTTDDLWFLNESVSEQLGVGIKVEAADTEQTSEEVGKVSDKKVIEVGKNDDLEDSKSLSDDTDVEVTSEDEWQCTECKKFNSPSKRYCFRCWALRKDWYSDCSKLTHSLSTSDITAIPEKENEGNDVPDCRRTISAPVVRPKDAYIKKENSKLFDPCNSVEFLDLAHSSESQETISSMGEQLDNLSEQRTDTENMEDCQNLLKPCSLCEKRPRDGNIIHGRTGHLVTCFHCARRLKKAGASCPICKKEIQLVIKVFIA
Target sequence (Q00987 whole entry, looked up): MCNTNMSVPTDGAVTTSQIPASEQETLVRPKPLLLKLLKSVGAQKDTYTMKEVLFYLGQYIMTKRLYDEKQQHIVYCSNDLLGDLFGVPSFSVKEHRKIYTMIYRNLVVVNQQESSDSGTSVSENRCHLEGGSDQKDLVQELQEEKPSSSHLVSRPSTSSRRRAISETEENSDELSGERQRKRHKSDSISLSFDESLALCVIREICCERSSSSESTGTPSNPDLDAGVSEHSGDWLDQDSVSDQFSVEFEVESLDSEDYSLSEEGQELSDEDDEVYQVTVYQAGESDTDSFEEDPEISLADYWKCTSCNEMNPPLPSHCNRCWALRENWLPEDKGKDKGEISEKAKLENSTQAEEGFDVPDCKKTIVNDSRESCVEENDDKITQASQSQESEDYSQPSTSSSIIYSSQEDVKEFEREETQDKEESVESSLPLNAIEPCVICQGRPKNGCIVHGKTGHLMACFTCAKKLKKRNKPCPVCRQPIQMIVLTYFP
Mdm2 MdmX conf – Mdm2-MdmX complex disruptors, retested hits, confirmation, luminescence, single concentration; shares compounds with Mdm2-MdmX inh; AID 489028, 2010; inhibition, % at 8 µM; actives 55% (n = 10,000); Mdm2-MdmX binding, luminescent assay; in the data active = inhibition above about 40%
FLuc counter – full-length luciferase signal inhibition, confirmation, counter-screen for Mdm2/MdmX interaction inhibitor project, cell-based, single concentration, SaOS-2. shares compounds with Mdm2-MdmX inh. inhibition, % at 8 µM. actives 77% (n = 6,200). SaOS-2 full-length luciferase counterscreen, luminescence;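 active = mean inhibition at 8 µM reaching about 37%, which flags the compound as non-specific, limit read from the data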;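 also: p53-null SaOS-2 cells with luciferase driven by a doxycycline-inducible promoter; compound on cells about two nights before reading with doxycycline added after day one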
Hits are given with their value; 0 = inactive; - = not tested or not shown. Compounds with a hit are over-represented: about 6.9% of the library has one in this group of screens.

SMILES	GRIN3A LBD mod	Beta cell apopt	SKKanGAS inh	MPTP block	CSC inhib	Mdm2-MdmX inh	Mdm2 MdmX conf	FLuc counter
COc1cc(-c2nnc3n2N=C(c2ccccc2)CS3)cc(OC)c1OC	0	0	0	0	0	74	69	57
COC(=O)c1ccccc1NC(=O)c1c(O)c2c([nH]c1=O)CCCC2	0	0	0	0	0	56	0	-
O=C1CCC(C(=O)N2CCc3c(Cl)cccc3C2)CN1CCCN1CCOCC1 (stereo not given)	0	0	0	0	0	0	-	-
Cc1cccn2c(=O)c(C=NCc3ccco3)c(Nc3ccc(SC(F)F)cc3)nc12	0	0	0	0	0	56	0	-
NC(=O)c1nc2c([nH]c1=O)CCCC2	-	-	-	0	-	-	-	-
O=C(CSc1nc(Nc2ccccc2)nc(N2CCOCC2)n1)Nc1ccccc1Cl	0	0	0	0	0	75.1	0	-
Cc1ccc(-n2c(O)c(/C=N/NC(=O)C3COc4ccccc4O3)c3ccccc3c2=O)cc1 (stereo not given)	0	0	100.9	0	-	60.4	0	-
COc1cc(C=C2C(=O)OC(C)(C)OC2=O)cc(Cl)c1OCC(=O)Nc1ccccc1	0	0	0	0	0	0	-	-
CCCn1c(CC)nc([N+](=O)[O-])c1Sc1ccc(F)cc1	0	0	0	0	0	0	-	-
COc1ccc(C)cc1NS(=O)(=O)c1ccc(NC(=O)CN(c2cc([N+](=O)[O-])ccc2C)S(C)(=O)=O)cc1	20	112	0	0	93	70	63	51
Cc1ccc(S(=O)(=O)N2CCC(C(=O)N/N=C/c3ccncc3)CC2)cc1	0	0	0	0	0	0	-	-
Cc1ccc(N(CC(=O)NC2CCCC2)C(=O)c2nsc(Cl)c2Cl)cc1	0	0	0	0	0	0	-	-
O=C(Cc1ccc(Cl)cc1)Nc1ccc(NC(=O)c2ccccc2)cc1	0	0	0	0	0	0	-	-
Cc1cccc2c1-c1sc(C(=O)NCCCN3CCC(C)CC3)cc1CO2	0	0	0	0	0	57	0	-
NC(=O)C1CCCN(C(=S)Nc2cccc3ccccc23)C1 (stereo not given)	0	0	0	0	0	0	-	-
COc1ccc(-c2csc(NC(=S)NC(=O)/C=C/c3ccccc3)n2)cc1Br	0	0	0	-	0	55.2	0	-
COc1ccccc1-c1cc(C(F)(F)F)nc(S(=O)(=O)CCCC(=O)N2CCOCC2)n1	0	0	0	0	82.2	96.8	97.7	0
Cc1nn(S(=O)(=O)c2ccccc2)c(C)c1S(=O)(=O)N1CCC(C)CC1	0	-	0	0	0	0	-	-
COCCNC(=S)N1CCC(C(=O)c2ccc(C)cc2)CC1	0	0	0	0	0	0	-	-
C=CCOc1ccccc1CNc1cccc(F)c1	0	0	0	0	0	0	-	-
CCOc1ccc(CNS(=O)(=O)c2c(C)nc3sccn3c2=O)cc1OC	0	0	0	0	0	0	-	-
FC(F)(F)c1nnc2c(Sc3ccccc3)nc3ccc(Cl)cc3n12	0	96	0	0	0	97	99	0
CCc1nnc(NC(=O)CN2CCN(Cc3ccc(C)cc3)CC2)s1	0	0	0	0	0	0	-	-
COc1ccc(-c2oc3cc(OC)c(O)c(OC)c3c(=O)c2OC)cc1O	0	0	0	0	0	64	42	0
CCn1nc(C)cc1-c1nnc(Sc2ncc([N+](=O)[O-])s2)n1C	0	-	51	0	-	96	97	51
SMILES	GRIN3A LBD mod	Beta cell apopt	SKKanGAS inh	MPTP block	CSC inhib	Mdm2-MdmX inh	Mdm2 MdmX conf	FLuc counter
C[C@@H]1OC(C2CCCCC2)N(C)[C@H]2C[C@H]3c4[nH]c5ccccc5c4CCN3C[C@@H]12 (stereo not given in full)	-	-	-	0	-	-	-	-
O=C(Nc1ccccc1C(=O)N1CCCCCC1)c1ccccc1	0	0	0	0	0	0	-	-
N#Cc1cc2c(nc1SCC(=O)Nc1sc3c(c1C#N)CCC3)CCC2	0	0	0	0	0	0	-	-
CCOc1cccc(-c2nn(-c3ccccc3)cc2/C=C(/C#N)C(=O)NCCCn2ccnc2)c1	0	0	0	0	0	77	0	51
Cc1cccn2c(=O)c3cc(C(=O)NC4CCCCC4)c(=N)n(Cc4ccc(F)cc4)c3nc12	0	0	0	0	0	58	0	-
Cc1cccc(C(=O)Nc2ccc(C(=O)/C=C/c3ccncc3)cc2)c1	15.6	0	0	0	0	96.5	0	-
CCOc1ccc(NC(=O)CCCn2c(=S)[nH]c3ccsc3c2=O)cc1	0	0	0	0	0	0	-	-
Cc1cccc(/N=C/c2c(O)n(Cc3ccc4c(c3)OCO4)c(=O)c3ccccc23)n1	0	0	0	0	0	53.4	0	-
O=C1[C@@H](Oc2ccccc2)[C@@H](c2cnc3ccccc3c2)N1c1ccccc1	0	-	-	0	-	53	54	56
CNc1c(NS(=O)(=O)c2ccc(CC(C)C)cc2)c(=O)oc2ccccc12	0	0	0	0	0	0	-	-
CC(C)(C)c1ccc(-c2nc(N)nc(N)n2)cc1	0	0	0	0	0	0	-	-
COc1ccc(OCc2cccc(C(=O)NN)c2)cc1	0	0	0	0	0	0	-	-
O=S(=O)(c1ccccc1)N1CCN(c2ccnc3cc(Cl)ccc23)CC1	0	0	0	0	0	0	-	-
Cc1nnc(SCC(=O)N(C)c2ccccc2)n1Cc1ccccc1	0	0	0	0	0	0	-	-
CCc1ccc(N2C(=O)C(Cl)=C(Nc3ccc(C(=O)N4CCCC4)cc3)C2=O)cc1	0	0	-	0	-	95	95	39
CCc1cccc(C)c1NC(=S)NCCc1c(C)[nH]c2ccc(C)cc12	0	0	0	0	0	64	54	41
Cc1ccc([N+](=O)[O-])cc1NC(=O)Nc1cccc(F)c1	0	-	0	0	-	59.1	0	-
